From PubChem
Sampled rows, rich in hits. Any-hit rate of the full collection: about 18%.
KAT2A inh = GCN5L2 (KAT2A) acetyltransferase inhibition | Q92830 | GCN5L2 HAT assay, ThioGlo1 CoA-SH fluorescence | Potency, µM (doses to about 58.9 µM), without a hit: at the highest dose activity change, negative = inhibition, most hits filed as inhibitors | actives 0.21% (n = 390,000) | AID 504327
Target sequence (Q92830 whole entry, looked up): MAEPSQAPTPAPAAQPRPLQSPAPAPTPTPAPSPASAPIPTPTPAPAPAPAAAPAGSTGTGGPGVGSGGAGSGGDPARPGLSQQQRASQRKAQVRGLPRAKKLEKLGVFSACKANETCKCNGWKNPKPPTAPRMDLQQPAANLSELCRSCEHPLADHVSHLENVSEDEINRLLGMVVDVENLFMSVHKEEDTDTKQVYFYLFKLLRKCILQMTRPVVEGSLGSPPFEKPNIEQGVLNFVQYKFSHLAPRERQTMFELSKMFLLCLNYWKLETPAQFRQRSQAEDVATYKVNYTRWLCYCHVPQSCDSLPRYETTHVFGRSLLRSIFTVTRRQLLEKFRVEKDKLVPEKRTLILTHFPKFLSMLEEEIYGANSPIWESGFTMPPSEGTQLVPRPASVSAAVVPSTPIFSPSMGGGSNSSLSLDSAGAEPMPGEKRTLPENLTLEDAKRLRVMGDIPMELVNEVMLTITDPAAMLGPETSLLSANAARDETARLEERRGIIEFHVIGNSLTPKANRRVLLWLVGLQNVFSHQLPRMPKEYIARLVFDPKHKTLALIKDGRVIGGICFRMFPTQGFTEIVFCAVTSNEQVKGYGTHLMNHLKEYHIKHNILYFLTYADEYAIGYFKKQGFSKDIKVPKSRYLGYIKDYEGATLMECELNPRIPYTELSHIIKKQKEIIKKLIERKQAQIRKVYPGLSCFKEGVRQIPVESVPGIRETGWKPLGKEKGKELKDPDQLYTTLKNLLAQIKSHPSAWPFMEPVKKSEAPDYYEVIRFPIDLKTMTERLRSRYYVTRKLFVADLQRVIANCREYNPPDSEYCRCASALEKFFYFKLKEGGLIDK
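Fluorescence readout, Ex340nm/Em540nm: ThioGlo1 (50uM final) reacts with free CoA thiol released as 20nM GCN5L2 acetylates H3(1-25) peptide (75uM) using acetyl-CoA (70uM). Compound and enzyme sat 15 min beforehand; 20 min room-temperature reaction.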
VDR inh = blocks the human vitamin D receptor. actives 0.93% (n = 400,000). Potency, µM, for inactives: max response, negative = inhibition, actives largely listed as inhibitors. P11473. VDR-SRC2-3 peptide fluorescence polarization, 2 h. AID 504847
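Signal is fluorescence polarization, reporting how far test compounds block the interaction of VDR with the SRC2-3 coregulator peptide after a 2 h room-temperature incubation.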
DT40 TDP1 CPT = growth inhibition of DT40 Tdp1-/-;hTDP1 cells with camptothecin (screen for TDP1 inhibitors). chicken DT40 Tdp1-/-;hTDP1 cells + 20 nM CPT, ATP luminescence, 48 h. Potency, µM (doses to about 46.2 µM), inactives show at the top dose activity change, negative = growth inhibition, hits mostly inhibitors. actives 12% (n = 420,000); also: nearly all actives have a fitted effect of over 55% in size
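Chicken DT40 Tdp1-/- cells complemented with human TDP1, 400 cells/well, exposed to compounds plus 20 nM camptothecin for at least 48 h at 37 C; viability read as ATP content by CellTiter-Glo luminescence.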
TDP1 cell noCPT = qHTS for Inhibitors of human tyrosyl-DNA phosphodiesterase 1 (TDP1): qHTS in cells in absence of CPT | DT40 Tdp1-/- hTDP1 cells, no CPT, ATP luminescence, 48 h | AID 686978, 2013 | Potency, µM (doses to about 46.2 µM), for the others: top-dose activity change, negative = growth inhibition, usual class: inhibitors | actives 15% (n = 420,000); also: nearly all actives have a fitted effect of over 55% in size
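Chicken DT40 Tdp1-/- cells complemented with human TDP1, screened without camptothecin (DMSO vehicle only), 400 cells/well. Compounds pin-transferred, cells incubated at 37 °C for at least 48 hr. Growth read as ATP-dependent luminescence (CellTiter-Glo, 30 min at RT).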
PLK1 PBD inh = blocks phosphopeptide binding to human PLK1 polo-box domain | Potency, µM, for inactives: max response, negative = inhibition, most hits filed as inhibitors | AID 720504 | Plk1 PBD binding of FITC phosphopeptide, fluorescence polarization | actives 2.8% (n = 360,000) | P53350; also: series mostly up to about 57 µM; nearly all actives have a fitted effect of over 65% in size
TDP1 block = blocks human tyrosyl-DNA phosphodiesterase 1; actives 0.28% (n = 350,000); recombinant TDP1, AlphaScreen DNA substrate cleavage; Potency, µM (doses to about 130 µM), for the others: top-dose activity change, negative = inhibition, actives largely listed as inhibitors; AID 485290; also: nearly all actives have a fitted effect of over 40% in size
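E. coli-derived human Tdp1, 1 nM final. Cpd preinc 15 min RT; substrate 15 nM final, 5 min RT; AS bead mix 10 ug/ml final, 10 min RT. Signal loss = tyrosine-FITC cleavage. No-enzyme wells = max signal.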
Starred values were filed as active, the others as inactive; ? = inconclusive; · = not tested or not shown; [ ] = remark or other dose. Calls follow the shape of the dose curve; as a rule, active = well fitted curve in the direction sought with a large enough effect; inconclusive = small, poorly fitted or top-dose-only effect, or another doubt; inactive = no such curve, though single readings can be large; an effect the other way counts as inactive or inconclusive. % is scaled to controls: 0 for no effect and ±100 for the full control effect; potency is read from the fitted curve at half-maximal effect.

SMILES	KAT2A inh	VDR inh	DT40 TDP1 CPT	TDP1 cell noCPT	PLK1 PBD inh	TDP1 block
Cc1cc(-c2ccccc2)c2ccc(NC(=O)C(C)(C)C)nc2n1	-10.2%	-11.3%	20.6µM*	14.6µM*	4.1%	·
COC[C@H]1CCCN1c1ccc2c(c1)O[C@H](COCc1ccccc1)CN([C@@H](C)c1ccccc1)S2(=O)=O	·	·	?	16.4µM*	-4.2%	·
C=CCN1[C@@H](C(C)C)COCCS1(=O)=O	·	·	-14.9%	17.7%	·	·
O=[N+]([O-])c1ccc(N2CCN(C(=S)Nc3ccccc3)CC2)cc1	-0.3%	-12.9%	-20.4%	?	-6.3%	7.9%
CCOc1ccc(C(=O)c2cn(CC(=O)Nc3ccc(OC)cc3)c3cc4c(cc3c2=O)OCO4)cc1	4.2%	-7.6%	?	-27.3%	·	9.0%
Cc1ccc(C)c(NC(=O)CSc2c3c(nc4ccc(Cl)cc24)CCCC3)c1	-13.4%	-20.2%	20.6µM*	20.6µM*	·	0.0%
CCC1CO1 (configuration not stated)	·	·	·	·	·	2.5%
O=C(NC(CO)Cc1ccc([N+](=O)[O-])cc1)C(Cl)Cl (configuration not stated)	-6.6%	14.1%	16.4µM*	9.2µM*	-9.3%	3.6%
CCOc1cc2[nH]c(=S)n(Cc3ccc(C(=O)NCC(OC)OC)cc3)c(=O)c2cc1OCC	-2.6%	14.9%	-15.5%	-6.5%	-1.2%	0.0%
C[C@@H]1C(=O)N(c2ccccc2)[C@@H]1c1ccncc1	-2.4%	-5.9%	1.1%	-16.3%	-2.4%	·
O=C(Nc1ccc(Br)cc1)C1CCCN1S(=O)(=O)c1ccc(F)cc1 (configuration not stated)	-2.5%	11.0%	?	14.6µM*	·	4.9%
CCC(=O)N1c2ccccc2CC1C(=O)NCCN1CCN(c2cc(Cl)ccc2C)CC1 (configuration not stated)	-18.1%	14.3%	20.6µM*	?	·	8.8%
CCOC(=O)c1cc(-c2ccncc2)nc2c1c(C)nn2-c1ccccn1	-1.0%	4.4%	?	16.4µM*	0.1%	0.0%
Cc1cccc(C)c1NC(=O)C(c1ccc(C#N)cc1)n1c(=O)c(-c2ccco2)nc2ccccc21 (configuration not stated)	·	·	?	?	-12.6%	·
CN(C)CCCN1c2ccccc2Sc2ccc3ccccc3c21	·	-5.9%	?	?	-0.8%	·
CCN(CC)S(=O)(=O)c1cc(NC(=O)CN2C(=O)NC3(CCCc4ccccc43)C2=O)ccc1C (configuration not stated)	-5.1%	-12.8%	23.1µM*	?	-20.1%	3.1%
Cc1cccc(NC(=O)c2ccc(-c3nc(CSc4ccccc4)c(C)o3)cc2)c1C	-3.3%	7.0%	5.17µM*	?	·	0.0%
COC(CNC(=O)CCc1c(C)nc2c(c(C)nn2-c2ccc(C)cc2)c1C)OC	3.8%	7.4%	?	?	4.7%	·
CC(=O)N(CC(=O)Nc1sc(C)c(C)c1C(N)=O)Cc1ccccc1	13.4%	-3.3%	?	?	-0.2%	1.2%
Cc1ccc(-c2nc(-c3cccs3)c(-c3cccs3)[nH]2)cc1	-0.3%	13.3%	14.6µM*	11.6µM*	·	-2.3%
CC(Oc1ccccc1)C(=O)Nc1nnc2n1CCS2 (configuration not stated)	0.0%	3.0%	-15.1%	-4.5%	·	-2.2%
O=C(O)C(C=C(Cl)Cl)N1CCOCC1 (configuration not stated)	·	-7.1%	-2.3%	-6.8%	-13.7%	·
S=c1nccc(-c2ccc(Cl)cc2)[nH]1	?	?	?	20.6µM*	1.5µM*	0.0%
C=CCNc1nc(NC2CCN(C)CC2)c2cc(OC)c(OC)cc2n1	·	·	12.6µM*	?	·	·
O=C(NCCNC(=O)c1ccccc1Cl)c1ccco1	2.6%	-27.7%	-24.2%	-0.4%	?	?
SMILES	KAT2A inh	VDR inh	DT40 TDP1 CPT	TDP1 cell noCPT	PLK1 PBD inh	TDP1 block
CC(C)(C)c1ccc(-c2cn(-c3ccc(Br)cc3)c3[n+]2CCCS3)cc1	-3.8%	-9.5%	0.164µM*	0.184µM*	10.1%	5.0%
COc1ccc(S(=O)(=O)N2CCCCCC2)cc1C(=O)N(C)CC(=O)Nc1ccccc1Cl	0.0%	15.9%	?	20.6µM*	4.0%	·
Fc1ccc(-c2csc(Nc3ccccn3)n2)cc1	-8.7%	6.0%	16.4µM*	?	0.1%	7.2%
COCCNc1c(-c2ccc(O)cc2)nc2ccc(Cl)cn12	-4.1%	-7.5%	32.6µM*	-100.7%	-4.6%	2.4%
Cc1cccc(C(=O)OCC(=O)N(CC(C)C)c2c(N)n(Cc3ccccc3)c(=O)[nH]c2=O)c1O	3.2%	-12.0%	?	-19.8%	3.3%	-3.4%
O=C(Nc1ccc(F)cc1)c1cccnn1	-13.0%	-3.0%	1.6%	-14.4%	-1.1%	·
O=C(COC(=O)Cc1cccc(C(F)(F)F)c1)Nc1cccc2ccccc12	32.5%	-9.5%	31.7%	-3.3%	-1.8%	2.8%
COc1cccc(NC(=O)C2CCCC2)c1	-0.5%	-0.1%	-3.6%	-16.7%	-9.8%	-4.1%
CN1CCN(c2ccc(S(=O)(=O)N3CCOCC3)cc2NC(=O)COc2ccc(F)cc2Cl)CC1	0.2%	7.9%	25.9µM*	?	3.8%	5.7%
Cc1c(C)n(C)c2ccc(C(=O)NCCCN3CCCC3)cc12	-3.6%	-9.2%	-12.5%	-14.0%	-1.4%	6.9%
O=C(CSc1nnc2ccccn12)NC(=O)c1ccccc1Cl	-9.6%	28.5%	-16.4%	3.2%	-25.0%	25.1µM*
CN(C)/C=C/C=C1C(=O)CCCC1=O	-13.5%	-6.0%	1.5%	1.4%	-7.3%	22.4µM*
